Screening data as filed in PubChem.
Compounds with a hit are over-represented: about 2.3% of the library has one in this group of screens.
ATXN2 expr inh: Primary qHTS for Inhibitors of ATXN expression | HEK-293 ATXN2-luciferase reporter, luminescence, 24 h | Potency, µM (series often up to 57 µM), without a hit: at the top dose activity change, negative = inhibition, hits mostly inhibitors | 0.72% of 360,000 active; note: % is set by controls: 0 for no effect and ±100 for the full control effect; nearly all actives have a fitted effect of over 55% in size
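qHTS (up to 57 uM final) was run with 24 h compound exposure of reporter cells at 37 °C. Each well was multiplexed: SteadyGlo luminescence measured ATXN2-luciferase expression after a fluorogenic Gly-Phe-AFC viability readout (25 uM final).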
S2 tox: Viability Counterscreen for Primary qHTS for Inhibitors of ATXN expression; S2 cells (HEK-293 line with an ATXN2-luciferase reporter) viability, CellTiter-Fluor protease fluorescence, 24 h; Potency, µM (titrated, usually from 56.7 µM), hits mostly cytotoxic; 0.49% of 400,000 active; note: nearly all actives have a fitted effect of over 40% in size
TGFb SMAD3 inh: qHTS for Inhibitors of TGF-b; HepG2 CAGA-GFP TGF-b/SMAD3 reporter, GFP fluorescence, 18 h; TGF-beta stimulated, 500 pg/mL final; Potency, µM (doses to about 46.1 µM), for the others: at the top dose activity, negative = inhibition, actives largely listed as inhibitors; 1.2% of 410,000 active; AID 588855, 2011; note: % is set by controls: 0 for no effect and ±100 for the full control effect; nearly all actives have a fitted effect of over 65% in size
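First, reporter cells (HEPG2 CAGA-GFP) rested 2 h at 37 degrees C. Next, compounds were pinned in and TGF-beta added to 500 pg/mL final. After 18 h, GFP was imaged per cell and summed per well.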
HepG2 viability: qHTS for Inhibitors of TGF-b: Cytotox Counterscreen | HepG2 CAGA-GFP viability, ATP luminescence, 18 h | Potency, µM (highest dose often 46.1 µM), inactives show at the highest dose activity change, negative = cytotoxicity, hits mostly cytotoxic | 0.76% of 410,000 active
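CellTiter-Glo luminescence gave cytotoxicity after 18 hours at 37 degrees C. The cells were HepG2 CAGA-GFP in 1% FBS DMEM, stimulated with 500 pg/mL TGF-beta after compound addition. %Activity was normalised to no-cell wells (complete cell-killing) and DMSO (no toxicity), and curves were fitted and classified.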
Starred values were filed as active, the others as inactive; i = inactive; ? = inconclusive; nt = no result shown; ! = not confirmed by another sample. Calls come from the whole dose curve; as a rule, active = well fitted curve in the direction sought with a large enough effect; inconclusive = small, poorly fitted or top-dose-only effect, or another doubt; inactive = no such curve, though single readings can be large; an effect the other way counts as inactive or inconclusive. Potency is the fitted concentration of half-maximal effect.

SMILES	ATXN2 expr inh	S2 tox	TGFb SMAD3 inh	HepG2 viability
Cc1c2oc3c(C)ccc(C(=O)NC4C(=O)NC(C(C)C)C(=O)N5CCCC5C(=O)N(C)CC(=O)N(C)C(C(C)C)C(=O)OC4C)c3nc-2c(C(=O)NC2C(=O)NC(C(C)C)C(=O)N3CCCC3C(=O)N(C)CC(=O)N(C)C(C(C)C)C(=O)OC2C)c(N)c1=O (centres undefined)	0.0004µM*	nt	nt	nt
CN(Cc1cnc2nc(N)nc(N)c2n1)c1ccc(C(=O)NC(CCC(=O)O)C(=O)O)cc1 (centres undefined)	?	i	-26.8%	0.282µM*
CCC(C)c1ccc(NC(=S)NC2CCN(Cc3ccccc3)CC2)cc1 (centres undefined)	?	?	10µM*	14.1µM*
COc1ccc(C(=O)C[n+]2cccc3cc(Cl)ccc32)cc1	nt	nt	-3.8%	-28.2%
CCOc1ccc(/C=C/c2ccnc3ccccc23)cc1OCC	nt	nt	?	-61.7%
Cc1cc(C)c(OCCCCNCc2ccccc2)c(Cl)c1	0.0%	nt	?	11.2µM*
O=C(Nc1ccc(OC(F)(F)F)cc1)c1[nH]ncc1[N+](=O)[O-]	-4.4%	i	11.2µM*	-36.7%
COCC(=O)Nc1cc(C(=O)N2CC3CCC2C3)c2c(c1)nc(-c1ccncc1)n2C (centres undefined)	nt	i	nt	nt
C=C1C=C(C(F)F)n2ncc(C(=O)NC(C)CC)c2N1 (centres undefined)	nt	nt	-13.2%	-0.5%
C[C@@]12CCC=C[C@H]1[C@H](c1ccc3ccccc3c1Br)N(Cc1ccccc1)C2=O	?	35.5µM*	?	-35.3%
CN(c1ccccc1)c1ccc(/C=C/[N+](=O)[O-])cc1	-1.6%	nt	?	7.94µM*
Cc1nn(-c2ccccc2)c(Cl)c1C(=O)N1CCN(c2ncnc3c2cnn3-c2ccccc2)CC1	17.8µM*	nt	?	-10.9%
C=C(C)COc1ccc(-c2[nH]ncc2-c2ccccc2)c(O)c1	-20.9%	i	11.2µM*	-98.4%
CCOc1ccc(-c2nnc(SCC(=O)Nc3ccc4c(c3)c3ccccc3n4CC)n2N)cc1	31.6µM*	nt	?	-77.4%
Cc1nnc(NC(=O)c2nc(S(=O)(=O)Cc3ccccc3)ncc2Cl)s1	?	31.6µM*	?	-129.5%
COc1ccc2c(c1)CCc1cnc(-n3ncc(C(=O)NCC(C)(C)CN(C)C)c3C)nc1-2	nt	i	nt	nt
O=[N+]([O-])c1ccc(C=CC=Cc2ccccc2)cc1	nt	i	-16.9%	-42.8%
COc1ccccc1N1CCN(CCCNC(=O)c2cnn(-c3cccc(Cl)c3)c2C2CCN(C(=O)OC(C)(C)C)CC2)CC1	nt	nt	12.6µM*	12.6µM*
Cn1c(N)c(C(C[N+](=O)[O-])c2c(F)cccc2Cl)c(=O)n(C)c1=O (centres undefined)	-3.6%	i	0.0%	-25.1%
CC(NC(=O)C1CCOCC1)c1nnc2n1CCN(Cc1ccc3cccnc3c1)CC2 (centres undefined)	nt	i	nt	nt
Cc1ccc2c(c1)c1ccc3c(c1n2C)C(=O)C=CC3=O	10µM*	10µM*	?	-36.6%
C[C@@H]1CCO[C@H]2Cn3cc(C(=O)NCc4ccc(F)cc4F)c(=O)c(O)c3C(=O)N12	18.8%	nt	nt	nt
CCCC(=O)NC(c1ccco1)c1cc(Cl)c2cccnc2c1O (centres undefined)	25.1µM*	?	-3.2%	-16.8%
CCC(=O)OCC(=O)N=c1sccn1Cc1ccccc1Cl	0.1%	i	-5.9%	-6.3%
CN(C)N=Nc1ccc(/C=C2\C=Cc3ccccc32)cc1	nt	nt	-2.7%	4.2%
SMILES	ATXN2 expr inh	S2 tox	TGFb SMAD3 inh	HepG2 viability
Cc1cccc2c(N)c3c(nc12)CCCC3 (tested in a mixture with another compound)	?	?	-27.2%	-23.9%
Cc1ccccc1-c1cc2c(c(OC3CCOC3)c1)OCCN(C(=O)Cn1cccn1)C2 (centres undefined)	nt	i	nt	nt
COc1ccc(/C=C/CN2CCC(C(=O)NC(c3ccc(F)cc3)c3ccc4ccccc4n3)CC2)cc1 (centres undefined)	?	35.5µM*	?	-86.8%
COc1ccccc1C(=O)Nc1nc(-c2ccc(S(=O)(=O)N3CCOCC3)cc2)cs1	14.1µM*	?	-6.9%	-23.2%
C=C(C)[C@@H]1CC[C@]2(C)CC[C@]3(C)[C@H](CC[C@@H]4[C@@]5(C)CC[C@H](O)C(C)(C)[C@H]5CC[C@]43C)[C@@H]12	4.6%	nt	nt	nt
CCCCCCCCCCCCCCCCCCN(C)C	5.0%	i	nt	nt
CCOC(=O)c1c(NC(=O)COC(=O)Cc2ccccc2[N+](=O)[O-])sc(C(=O)N(C)C)c1C	1.0%	i	0.0%	-11.4%
Cc1cccc(NS(=O)(=O)c2ccc3[nH]c4c(c3c2)CCCCCC4)c1	nt	nt	10µM*	20µM*
CC(C)Cn1cnc2c(N)nc3ccccc3c21	21.7µM*!	i	13.3%	-2.0%
Cc1c(C(=O)NCC2(c3ccccc3)CCOCC2)cnn1-c1nccc(-c2ccco2)n1	nt	i	nt	nt
CC(C)(C)OC(=O)[C@H](Cc1ccccc1)NC(=O)c1[nH]cnc1C(=O)Nc1ccc(Cl)cc1	?	nt	?	15.8µM*
N#C/C(=N\Nc1ccc(S(=O)(=O)N2CCOCC2)cc1)C(N)=S	15.5%	?	-21.6%	-9.6%
COc1ccc(S(=O)(=O)NCC(c2ccco2)S(=O)(=O)c2ccc(C)cc2)cc1C (centres undefined)	nt	nt	10µM*	-5.0%
CN(Cc1ccccc1)c1ccc(/C=C/c2sc3ccccc3[n+]2C)cc1	nt	nt	3.16µM*	-33.6%
Cc1cc(C)cc(C(=O)NCCc2csc(-c3ccc(C(F)(F)F)cc3)n2)c1	nt	nt	-2.9%	-0.4%
CCC(CC)[C@H](NC(C)=O)[C@@H]1[C@H](O)[C@@H](C(=O)O)C[C@@H]1N=C(N)N	2.6%	nt	nt	nt
COc1cccc(/C=C/c2nccc3ccccc23)c1OC	nt	nt	3.3%	-8.4%
Cc1ccc(S(=O)(=O)Nc2ccc(NC(=O)Nc3cccc(C(F)(F)F)c3)cc2)cc1	?	?	15.8µM*	17.8µM*
Cc1c(-c2nsc(NC(=O)c3cccs3)n2)nnn1-c1ccc(Br)cc1	?	31.6µM*	-25.8%	-37.1%
O=C(NNC(=S)Nc1ccccc1)c1cc(Br)ccc1Cl	7.3%	i	14.1µM*	-15.8%
C=CC[C@@H](CC(=O)N[C@H](CO)Cc1ccccc1)C(=O)N[C@H](COC(=O)[C@@H](CC=C)CC(=O)OC(C)(C)C)Cc1c[nH]c2ccccc12	?	?	?	-29.9%
CCC1Sc2ccc(S(=O)(=O)CCC(=O)Nc3ccc(OC(F)(F)F)cc3)cc2NC1=O (centres undefined)	nt	?	?	10µM*
Oc1ccc(/C=N/N2CCN(C3c4ccccc4-c4ccccc43)CC2)cc1	9.4%	i	12.6µM*	17.8µM*
Cc1ccccc1OCCNc1cc(N2CC(C)NC(C)C2)ccc1[N+](=O)[O-] (centres undefined)	?	23.8µM*	?	-116.5%
Cc1ccc(/C(=C\CN2CCCC2)c2cccc(/C=C/C(=O)O)n2)cc1	nt	i	nt	nt
O=C(C[N+]1(CCc2ccccc2)CCOCC1)c1cccc([N+](=O)[O-])c1	nt	nt	-9.4%	-1.2%
CC(C)(C)OC(=O)NCCCC[C@@H](C(=O)NCCCCCCCCCCC(=O)N1CCN(C(=O)OC(C)(C)C)CC1)n1cc(CCO)nn1	?	35.5µM*	?	-13.8%
CCN1C(=O)CC(CC(=O)N2CCCCC2c2nccs2)(c2ccccc2C)C1=O (centres undefined)	nt	i	nt	nt
